Test systems include NCI-H23 lung; NCI-H226 lung; NCI-H322M lung; HOP-62 NSCLC; NCI-H460 lung; HOP-92 NSCLC; NCI-H522 lung; A549/ATCC NSCLC; 786-0 renal; COLO 205 colon; DU-145 prostate; K-562 leukemia; MALME-3M melanoma; MDA-MB-231 breast; SF-268 CNS; SF-295 CNS; SF-539 CNS; UACC-257 melanoma; M14 melanoma.
What all share (test): NCI-60 one-dose screen, 48 h (100 = growth as untreated, 0 = no growth, -100 = all killed)
Conditions in all cases: 10 µM unless noted

SMILES strings stand for the structures. Compounds without any hit were thinned out: in the full panel of roughly 83,000, 20% have a hit.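 Plates (96-well) were seeded with cells, treated with compound at one concentration, and incubated for 48 hours before percent growth was determined.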 Unmarked numbers belong to inactive results. Active and inactive are the calls of the source. How the source made its calls: active means growth percent below 10; inactive means the rest.

In the case of `Clc1ccc(C2CC(c3cccc(Nc4ccncc4)c3)=NN2c2cc(Cl)cc(Cl)c2)cc1` (stereo not drawn), the growth in the assay on NCI-H23 lung is 79.6%; in the assay with NCI-H226 lung, 88.7%; with NCI-H322M lung, 81.6%; in the assay on HOP-62 NSCLC, 68.5%; in the assay on NCI-H460 lung, -68% (active); in the assay with HOP-92 NSCLC, 71.3%. The growth in the assay with NCI-H522 lung is 89.1%; in the assay with A549/ATCC NSCLC, 47.6%; with 786-0 renal, -88.5% (active); with COLO 205 colon it was -58% (active); in the assay on DU-145 prostate, 48%; with K-562 leukemia it was 1.88% (active). For the same compound, the growth with MALME-3M melanoma was 62.8%; in the assay with MDA-MB-231 breast, 71.5%; in the assay on SF-268 CNS, 83.8%; in the assay on SF-295 CNS, 70.5%; with SF-539 CNS, 81.9%; in the assay on UACC-257 melanoma, 88.8%. Moreover, the growth with M14 melanoma is -63.9% (active).

For the compound `COc1cc(OC)c(/C=C/C(=O)c2ccc(Nc3ncnc4ccccc34)cc2)c(OC)c1`, the growth in the assay on NCI-H23 lung was 17%; in the assay on NCI-H226 lung it was -17.3% (active); in the assay with NCI-H322M lung, 11.5%; in the assay on HOP-62 NSCLC it was -54.5% (active); in the assay on NCI-H460 lung, -23.1% (active); in the assay on HOP-92 NSCLC, -16.4% (active). Moreover, the growth was -51.4% (active) in the assay with NCI-H522 lung; 12.2% in the assay on A549/ATCC NSCLC; -13.2% (active) in the assay on 786-0 renal; 6.02% (active) with COLO 205 colon; -26.5% (active) in the assay on DU-145 prostate; 4.41% (active) with K-562 leukemia. Moreover, the growth is -39.8% (active) in the assay with MALME-3M melanoma; -19.9% (active) with MDA-MB-231 breast; -71.9% (active) in the assay with SF-268 CNS; -47.7% (active) with SF-295 CNS; -56.6% (active) in the assay on SF-539 CNS; -12% (active) in the assay on UACC-257 melanoma. The growth with M14 melanoma is -15.5% (active).

In the case of `CC1(C)CN(c2cnc(C(=O)Nc3cc(F)cc4cccnc34)cn2)CCN1`, the growth in the assay on NCI-H23 lung is 88.8%; in the assay on NCI-H226 lung, 92.7%; in the assay with NCI-H322M lung, 85.4%; in the assay on HOP-62 NSCLC, 91.8%; with NCI-H460 lung, 82.5%; with HOP-92 NSCLC, 64.6%. Further, the growth was 41% with NCI-H522 lung; 92.5% in the assay on A549/ATCC NSCLC; 78.9% with 786-0 renal; 19.7% in the assay on COLO 205 colon; 101% in the assay with DU-145 prostate; 36.3% in the assay on K-562 leukemia. Also, the growth was 47.5% in the assay with MALME-3M melanoma; 58% in the assay on MDA-MB-231 breast; 74.6% in the assay with SF-268 CNS; 97.8% in the assay on SF-295 CNS; 83.7% in the assay on SF-539 CNS; 93.5% in the assay on UACC-257 melanoma. For the same compound, the growth in the assay with M14 melanoma is 70.8%.

Take `O=[N+]([O-])c1cccc(-c2nc(-c3ccc(Cl)cc3Cl)cn2-c2ccccc2)c1`: the growth in the assay on NCI-H23 lung was 20.8%; in the assay with NCI-H226 lung, 18%; with NCI-H322M lung, 157%; in the assay on HOP-62 NSCLC, -75.4% (active); with NCI-H460 lung, -76.4% (active); in the assay on HOP-92 NSCLC it was 12.6%. The growth is 12.8% in the assay with NCI-H522 lung; -32.9% (active) with A549/ATCC NSCLC; -99.5% (active) with 786-0 renal; -36.5% (active) in the assay with COLO 205 colon; -80.1% (active) in the assay on DU-145 prostate; 43.5% with K-562 leukemia. Also, the growth with MALME-3M melanoma is 128%; in the assay with MDA-MB-231 breast, -14.6% (active); with SF-268 CNS, 0.437% (active); with SF-295 CNS, -74.3% (active); in the assay on SF-539 CNS, 23.6%; in the assay on UACC-257 melanoma, -63.6% (active). Moreover, in the assay on M14 melanoma, the growth was -71.6% (active).

With `COc1ccc(-c2nc(SCCC(C)C)nc(N/N=C(/C)c3ccc(C)cc3)c2C#N)cc1`, the growth in the assay on NCI-H23 lung is 84.5%; in the assay with NCI-H226 lung it was 91.7%; with NCI-H322M lung, 87.4%; in the assay with HOP-62 NSCLC, 93.9%; with NCI-H460 lung, 99.7%; with HOP-92 NSCLC, 62.2%. The growth is 87.2% with NCI-H522 lung; 99.3% in the assay on A549/ATCC NSCLC; 102% with 786-0 renal; 109% in the assay with COLO 205 colon; 104% in the assay with DU-145 prostate; 94.6% with K-562 leukemia. Also, the growth was 103% in the assay with MALME-3M melanoma; 71% in the assay with MDA-MB-231 breast; 93.2% in the assay with SF-268 CNS; 97.7% in the assay with SF-295 CNS; 86.9% in the assay on SF-539 CNS; 98% in the assay with UACC-257 melanoma. In addition, in the assay on M14 melanoma, the growth is 90.4%.

`O=C1CCCCCCCCC(O)C(O)CCCC(c2cccs2)O1` (stereo not drawn): the growth in the assay with NCI-H23 lung was 91%; in the assay with NCI-H226 lung it was 99.5%; with NCI-H322M lung, 113%; in the assay on HOP-62 NSCLC, 87.6%; in the assay on NCI-H460 lung, 106%; in the assay with HOP-92 NSCLC it was 82.7%. The growth in the assay with NCI-H522 lung was 91.7%; with A549/ATCC NSCLC it was 82.7%; with 786-0 renal it was 98.8%; with COLO 205 colon, 108%; with DU-145 prostate, 117%; with K-562 leukemia, 96%. The growth in the assay with MALME-3M melanoma is 107%; with MDA-MB-231 breast, 84.8%; in the assay with SF-268 CNS it was 95.9%; with SF-295 CNS, 93.7%; in the assay with SF-539 CNS, 106%; in the assay on UACC-257 melanoma it was 60.9%. For the same compound, the growth in the assay on M14 melanoma was 99.7%.

In the case of `O=C(Nc1ccc2ncnc(Nc3ccc(Oc4cccc(F)c4)c(Cl)c3)c2c1)c1ccc(CNCCO)cc1`, the growth in the assay on NCI-H23 lung was 73.7%; with NCI-H226 lung it was 91.6%; with NCI-H322M lung, 39.9%; in the assay with HOP-62 NSCLC it was 54.7%; in the assay on NCI-H460 lung, -61.4% (active); in the assay with HOP-92 NSCLC, 62.5%. Also, the growth is 26.9% with NCI-H522 lung; 48.6% in the assay with A549/ATCC NSCLC; -4.01% (active) with 786-0 renal; -54.5% (active) in the assay with COLO 205 colon; 7.74% (active) with DU-145 prostate; -8.41% (active) in the assay with K-562 leukemia. The growth was 2.04% (active) with MALME-3M melanoma; -67.2% (active) in the assay with MDA-MB-231 breast; 56% with SF-268 CNS; 19.6% in the assay with SF-295 CNS; 33.9% in the assay on SF-539 CNS; 99.1% with UACC-257 melanoma. The growth in the assay with M14 melanoma is -45.9% (active).

Source of the values: PubChem BioAssay (NCI).
